# Rows were chosen to be rich in hits. Some 1.5% of all compounds tested hit in one or more screens of this group.
# MCL1 BIM primary: inhibitors of MCL1 binding to BIM-BH3, primary screen, biochemical, fluorescence polarization; Induced myeloid leukemia cell differentiation protein Mcl-1 (Homo sapiens), Q07820; GST-MCL1 / FITC-Bim-BH3 fluorescence polarization; inhibition, % at 10.9 µM; 320,000 tested, 0.68% active;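 active = inhibition above the mean inhibition of all tested compounds plus 3 SD, set per campaign, cut at about 40% in these data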;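 also: 0% = DMSO wells and 100% = unlabeled Bim-BH3 peptide control; higher means more loss of mP so more displacement of Bim peptide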
# BCLXL inh: inhibitors of human Bcl-xL, primary screen, biochemical, fluorescence polarization, HTS. GST-Bcl-xL / FITC-Bim BH3 peptide fluorescence polarization. inhibition, % at 10.9 µM. 320,000 tested, 0.7% active;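 active = inhibition above the mean of all tested compounds plus 3 SD, cutoff set per campaign, cut at about 30% in these data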;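 also: 0% = DMSO wells and 100% = unlabeled Bim-BH3 peptide competitor; inhibitors lower millipolarization by displacing the labeled peptide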
# E coli Lon inh: inhibitors of E. coli Lon protease, primary screen, biochemical, fluorescence polarization; inhibition, % at 7.94 µM; P0A9M0; 360,000 tested, 0.42% active; purified E. coli Lon protease; in the data active = inhibition above about 13%, passing the limit was not always enough;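 also: 0% = enzyme with probe and DMSO and 100% = no enzyme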
# Target sequence (P0A9M0 whole entry, looked up): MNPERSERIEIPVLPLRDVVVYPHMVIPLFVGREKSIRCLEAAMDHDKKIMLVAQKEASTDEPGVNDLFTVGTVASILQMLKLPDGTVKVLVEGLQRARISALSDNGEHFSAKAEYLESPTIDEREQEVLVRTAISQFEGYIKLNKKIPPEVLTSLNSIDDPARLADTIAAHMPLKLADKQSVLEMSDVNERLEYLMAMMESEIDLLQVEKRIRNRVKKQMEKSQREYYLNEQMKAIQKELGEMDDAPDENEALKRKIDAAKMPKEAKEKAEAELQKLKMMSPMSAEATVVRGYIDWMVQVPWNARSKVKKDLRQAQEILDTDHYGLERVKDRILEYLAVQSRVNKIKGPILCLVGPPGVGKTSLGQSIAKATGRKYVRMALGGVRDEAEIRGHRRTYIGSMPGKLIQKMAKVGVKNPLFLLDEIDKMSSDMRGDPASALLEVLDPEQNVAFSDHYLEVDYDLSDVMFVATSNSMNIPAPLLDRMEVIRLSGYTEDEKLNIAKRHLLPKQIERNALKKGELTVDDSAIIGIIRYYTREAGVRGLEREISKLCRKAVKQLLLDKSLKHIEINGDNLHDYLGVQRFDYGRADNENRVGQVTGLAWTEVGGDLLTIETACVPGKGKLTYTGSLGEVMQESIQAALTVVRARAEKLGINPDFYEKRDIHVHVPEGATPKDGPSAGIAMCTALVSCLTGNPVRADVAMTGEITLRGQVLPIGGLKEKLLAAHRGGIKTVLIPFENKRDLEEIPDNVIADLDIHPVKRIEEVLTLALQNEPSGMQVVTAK
# EBV gp42 inh: Epstein-Barr virus gp42 inhibitors, primary screen, biochemical, uHTS, fluorescence polarization; 220,000 tested, 0.42% active; AID 1085, 2008; Fluorescence polarization binding assay, mP read-out; inhibition, % (tested at 21.74 µM); Glycoprotein 42 (Epstein-Barr virus (strain AG876)), Q1HVG2; in the data active = inhibition above about 50%
# GLD-1 TGE inh: GLD-1/TGE RNA complex disruptors, primary screen, biochemical, fluorescence polarization; purified GLD-1 + fluorescein TGE RNA; inhibition, % at 5.96 µM; 320,000 tested, 0.44% active;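 active = percent inhibition above a per-plate cutoff, the plate mean of test compounds plus 3 SD, cut at about 30% in these data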;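 also: 0% = DMSO wells with GLD-1 and probe and 100% = wells lacking GLD-1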
# MEX-5 binding: MEX-5 zinc finger RNA-binding disruptors – biochemical, C. elegans, fluorescence polarization, MLPCN library, primary screen; Zinc finger protein mex-5 (Caenorhabditis elegans), Q9XUB2; MEX-5/FITC-TCR2 RNA binding; hits give low values; activity score (negative = inhibition of binding), % at 10 µM; 300,000 tested, 0.38% active; AID 1832, 2009;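 active = inhibition past about -25% in most replicates, and total fluorescence under double the plate's negative control median, limit read from the data; inconclusive = replicates evenly split on the limit, or fluorescence at least double controls; inactive = too little inhibition in most replicates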;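 also: 0% = DMSO and -100% = 5 µM competing unlabeled TCR2 RNA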
# * = called active by the depositor; ? = inconclusive; . = no result shown.
SMILES,MCL1 BIM primary,BCLXL inh,E coli Lon inh,EBV gp42 inh,GLD-1 TGE inh,MEX-5 binding
O=S(=O)(c1ccc(OCc2ccc(Br)cc2)cc1)N1CCOCC1,-17,-9,-14,.,1,.
CC(C)n1c(SCC(=O)Nc2nncs2)nnc1C1CC1,1,3,5,.,3,-2
CCOC(=O)C1=C[C@@H](C(C)C)N(S(=O)(=O)c2ccc(C)cc2)[C@H]1c1ccc(C(C)C)cc1,.,.,-7,.,.,.
O=C(N/N=C/C=C/c1ccc([N+](=O)[O-])cc1)c1cccs1,13,0,-22,-51,-22,-72*
O=C(CS(=O)(=O)c1ccccc1)Nc1ccc(S(=O)(=O)Nc2ncccn2)cc1,-1,-1,0,-9,4,0
CC[C@H](C)[C@H](NS(=O)(=O)c1ccc(C)cc1)C(=O)N1CCC(C(=O)N[C@H](C(=O)O)C(C)C)CC1,22,41*,-2,-18,6,-2
CCc1cc2cc(C)cc(C)c2[nH]c1=S,2,4,4,-50,-1,0
NC1=NC(=O)C2(COC(c3cccnc3)OC2)S1 (stereo not drawn),6,86*,-3,-13,5,-2
CCCCc1nc(SCC(=O)N2CCOCC2)c2c(=O)n(C)c(=O)n(C)c2n1,6,-3,-2,.,2,-3
Cn1ncc2c(NNC(=O)Cc3ccccc3)ncnc21,-8,-1,-12,-10,1,-35*
Cc1cc(C)cc(-n2c(N)c(C(=O)Nc3c(C)n(C)n(-c4ccccc4)c3=O)c3nc4ccccc4nc32)c1,0,32*,1,12,7,1
COc1ccc(OC)c(C=Nc2ccccc2-c2nc3ccccc3[nH]2)c1,-1,8,2,-13,-4,2
O=C(NCc1ccc(F)cc1)c1cccc2c1C(=O)c1ccc(N3CCC(Cc4ccccc4)CC3)cc1S2(=O)=O,.,.,-25,.,168*,.
CC1(C(=O)N2CCN(c3ccccc3)CC2)CC1(Cl)Cl (stereo not drawn),-4,4,-4,0,0,-2
CC[C@H](C)/C=C(C)/C=C/C1=CC2=CC(=O)[C@]3(C)OC(=O)[C@@H](C(C)=O)[C@@H]3C2=CO1,47*,38*,-30,17,34*,-19
COc1nc(NC(C)C)nc(N(C#N)CN2C(=O)c3ccccc3S2(=O)=O)n1,6,5,-4,-28,4,1
COc1ccc(NC(=O)COC(=O)CNS(=O)(=O)/C=C/c2ccccc2)cc1OC,-6,-7,0,.,-5,.
CCC(=O)Nc1c(-c2ccccc2Cl)c(=O)c2ccccc2n1CC,3,3,0,.,1,0
CC(C)CCn1c(=O)c2sccc2n2c(CCCC(=O)N3CCN(c4ccccn4)CC3)nnc12,5,71*,-1,.,3,-1
CCCCN1C(=O)/C(=C/C=C2\Oc3ccccc3N2CC)SC1=S,.,.,-467,104*,.,-28*
O=C1C2CC=C(Cl)CC2C(=O)N1CN(Cc1ccco1)CN1C(=O)C2CC=C(Cl)CC2C1=O (stereo not drawn),51*,45*,2,-2,44*,-11
N#Cc1c(-c2cccnc2)cc(-c2ccccc2)nc1N,1,0,-3,5,-1,1
Cc1ccccc1S(=O)(=O)NC(=O)C1(C)CCN1C(=O)C1(c2ccccc2)CC1 (stereo not drawn),.,.,3,.,.,.
COc1cc(C(=O)OCc2nc3ccsc3c(=O)[nH]2)c([N+](=O)[O-])cc1OC,9,4,-5,.,3,0
CCN(CC)c1ccc(NS(=O)(=O)c2ccc(-c3ccc(=O)[nH]n3)o2)c(C)c1,32,32*,-3,.,4,0
SMILES,MCL1 BIM primary,BCLXL inh,E coli Lon inh,EBV gp42 inh,GLD-1 TGE inh,MEX-5 binding
Oc1ccc(/C=N/N2CCOCC2)c(O)c1O,11,16,3,-16,12,-47*
Cc1cc(NC(=O)COC(=O)C2=COCCO2)c([N+](=O)[O-])cc1C,3,42*,-1,-7,2,-1
O=C(CSc1ccc(-c2ccco2)nn1)c1cccc([N+](=O)[O-])c1,66*,25,-13,-5,1,0
O=c1oc2ccc(Cl)cc2nc1/C=C(\O)c1cccs1,4,3,-9,-107,1,-67*
CCN(CC)S(=O)(=O)c1ccc(C)c(NC(=O)COC(=O)C=C(C)C)c1,-6,0,5,-18,1,-4
Cc1noc(C)c1S(=O)(=O)NC1CCN(Cc2ccccc2)CC1,32,35*,-3,2,9,-34*

# Assay outcomes from PubChem.
